From PubChem BioAssay
The list is not random: actives were taken first. Their share in the collection is about 8.9%.
KB-3-1 tox – qHTS assay for MDR1-selective chemotherapeutics: Primary screen using the parental adenocarcinoma cell KB-3-1; KB-3-1 viability, CellTiter-Glo ATP luminescence, 72 h; 400,000 tested, 1.4% active; Potency, µM (titrated, usually from 46.1 µM), usual class: cytotoxic; also: potency is read from the fitted curve at half-maximal effect; % is scaled to controls: 0 for no effect and ±100 for the full control effect; nearly all actives have a fitted effect of over 60% in size
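Parental KB-3-1 adenocarcinoma cells in phenol-red-free DMEM with 10% FBS were pin-treated with compounds at several concentrations, incubated 72 h at 37 °C, and viability read by CellTiter-Glo luminescence; concentration-effect curves were fitted after normalization.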
SW480 rereplic – A quantitative high throughput screen for small molecules that induce DNA re-replication in SW480 colon adenocarcinoma cells; SW480 DNA re-replication, Hoechst DNA content imaging, 48 h; 340,000 tested, 1.8% active; Potency, µM (titrated, usually from 46.1 µM), without a hit: top-dose re-replication activation, hits mostly activators; also: potency is read from the fitted curve at half-maximal effect; % of control where 0% means no effect; nearly all actives have a fitted effect of over 55% in size
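Image-based DNA-content assay: after two days of treatment, nuclei were labelled with the DNA dye Hoechst and imaged, and hits were compounds raising the count of nuclei showing high fluorescence intensity.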
MCF10A rerep – A quantitative high throughput screen for small molecules that induce DNA re-replication in MCF 10a normal breast cells. 350,000 tested, 2.9% active. Potency, µM (top dose mostly 46.1 µM), inactives show at the highest dose activity, positive = re-replication, actives largely listed as activators. AID 624296, 2012. MCF 10A DNA re-replication, Hoechst nuclear intensity, 48 h; also: potency is read from the fitted curve at half-maximal effect; % of control where 0% means no effect; nearly all actives have a fitted effect of over 50% in size
D3 antag – qHTS of D3 Dopamine Receptor Antagonist: qHTS; AID 652054, 2013; D3R cells, DiscoveRx beta-arrestin luminescence, antagonist mode; active compounds read low; D(3) dopamine receptor (Homo sapiens), P35462; 360,000 tested, 2.5% active; max response, negative = inhibition, %; in the data active = max response below about -50%; inconclusive = no clear call, values can overlap the other calls; also: % is scaled to controls: 0 for no effect and ±100 for the full control effect
Target sequence (P35462 whole entry, looked up): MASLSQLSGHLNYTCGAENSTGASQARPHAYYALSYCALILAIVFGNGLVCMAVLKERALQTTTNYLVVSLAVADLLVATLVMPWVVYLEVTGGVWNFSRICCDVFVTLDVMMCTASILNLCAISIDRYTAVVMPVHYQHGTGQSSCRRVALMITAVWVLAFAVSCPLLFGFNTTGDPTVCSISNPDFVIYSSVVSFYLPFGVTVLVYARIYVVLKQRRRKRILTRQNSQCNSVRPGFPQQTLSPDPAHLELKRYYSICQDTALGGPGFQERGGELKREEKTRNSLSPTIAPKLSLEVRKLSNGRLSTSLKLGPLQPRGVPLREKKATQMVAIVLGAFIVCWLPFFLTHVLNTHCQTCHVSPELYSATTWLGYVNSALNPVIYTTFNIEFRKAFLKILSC
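Cells plated overnight at 1500 cells/well, then exposed to library compounds with dopamine controls for 90 minutes at 37 degrees C. DiscoveRx reagent added for 30–60 minutes at room temperature; luminescence read, quantitative HTS format.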
D3 ag – qHTS of D3 Dopamine Receptor Agonist: qHTS | D(3) dopamine receptor (Homo sapiens), P35462 | D3R DiscoveRx beta-arrestin cells, luminescence, 90 min | max activation, % | 410,000 tested, 0.58% active; in the data active = max activation above about 30%; also: 0% is about no effect
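Agonist-mode cell screen: cells plated at 1500/well and incubated overnight at 37 °C, then exposed to library compounds for 90 min at 37 °C. Detection reagent was added for 30–60 min at room temperature, and luminescence was read.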
KB-V1 cytotox – qHTS assay for MDR1-selective chemotherapeutics: Primary screen using the drug-selected MDR subline cells KB-V1 | KB-V1 MDR cells viability, CellTiter-Glo, 72 h | Potency, µM (highest dose often 46.1 µM), actives largely listed as cytotoxic | 400,000 tested, 3.4% active; also: potency is read from the fitted curve at half-maximal effect; % is scaled to controls: 0 for no effect and ±100 for the full control effect; nearly all actives have a fitted effect of over 60% in size
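Following 72 h at 37 degrees C with compound, KB-V1 cell viability was read by CellTiter-Glo luminescence, medium being phenol-red-free DMEM plus 10% FBS; concentration-response parameters came from normalized, curve-fitted qHTS data.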
Numbers without * were called inactive. Unless noted, calls follow the shape of the dose curve; as a rule, active = well fitted curve in the direction sought with a large enough effect; inconclusive = small, poorly fitted or top-dose-only effect, or another doubt; inactive = no such curve, though single readings can be large; an effect the other way counts as inactive or inconclusive.

For O=[N+]([O-])c1ccc(-c2ccc(/C=N/Nc3nc(NCc4ccccc4)nc(N4CCOCC4)n3)o2)cc1 the results were KB-3-1 tox inactive, SW480 rereplic 9.2µM*, MCF10A rerep 7.3µM*, D3 antag 5, D3 ag -1 and KB-V1 cytotox inactive.
For Nc1ncnc2c(C3OC(CO)C(O)C3O)c[nH]c12 (stereo not drawn) the results were KB-3-1 tox 0.18µM*, SW480 rereplic 0.21µM*, MCF10A rerep inconclusive, D3 antag -17, D3 ag 1 and KB-V1 cytotox 0.29µM*.
`CC1(C)Cc2ccccc2C(N/N=C/c2ccc(Cl)cc2)=N1` gave KB-3-1 tox inconclusive, SW480 rereplic 4%, MCF10A rerep inconclusive, D3 antag 2, D3 ag -2 and KB-V1 cytotox 15µM*.
For CCC(C)(C)n1nnnc1CN1CCC(NC(=O)c2ccc(Br)cc2)CC1 the results were KB-3-1 tox inactive, SW480 rereplic 2%, MCF10A rerep 6%, D3 antag 0, D3 ag 8 and KB-V1 cytotox inactive.
For O=C1c2cccc3cccc(c23)C(=O)N1c1cccnc1 the results were KB-3-1 tox inactive, SW480 rereplic 3%, MCF10A rerep 18µM*, D3 antag 9, D3 ag 13 and KB-V1 cytotox inactive.
Screening COc1ccc2c(c1)c1c(c(=O)n(CCc3ccccc3)c(=O)n1Cc1ccc(F)cc1)n2C returned KB-3-1 tox inactive, D3 ag -2 and KB-V1 cytotox inactive.
Screening COCCCNC(=O)C(C)n1c2ccccc2c2cnn(C)c(=O)c21 (stereo not drawn) returned KB-3-1 tox inactive, D3 ag 5 and KB-V1 cytotox inactive.
`CC12CC(O)C3C(CCC4=CC(=O)CCC43C)C1CCC2=CCO` (stereo not drawn) gave KB-3-1 tox inconclusive, SW480 rereplic -3%, MCF10A rerep 14%, D3 antag 1, D3 ag 6 and KB-V1 cytotox 18µM*.
CC[n+]1c(/C=C/N(C)c2ccccc2)n(-c2ccccc2)c2ccc(-c3nc4ccccc4s3)cc21 was read as KB-3-1 tox 5.8µM*, SW480 rereplic 16µM*, MCF10A rerep inconclusive, D3 antag 23, D3 ag 27 and KB-V1 cytotox inactive.
`COc1cccc(NC(=O)c2ccccc2-c2nc(-c3ccccc3)no2)c1` gave KB-3-1 tox inactive, SW480 rereplic 3%, MCF10A rerep -2%, D3 antag 13, D3 ag -1 and KB-V1 cytotox inconclusive.
Screening CCc1nnc(NS(=O)(=O)c2ccc(NC(=O)c3cccc(Cl)c3)cc2)s1 returned KB-3-1 tox inactive, SW480 rereplic -21%, MCF10A rerep inconclusive, D3 antag -68*, D3 ag -18 and KB-V1 cytotox inactive.
`C=CCn1c(SCC(C)=O)nnc1-c1cc(-c2ccccc2)sc1N` gave KB-3-1 tox inactive, SW480 rereplic -15%, MCF10A rerep -2%, D3 antag -13, D3 ag -4 and KB-V1 cytotox 18µM*.
`O=C(Nc1ccc2c(c1)N(C1CCCC1)C(=O)c1ccccc1S2)c1ccccc1` gave KB-3-1 tox inactive, D3 ag -6 and KB-V1 cytotox inactive.
CC(C)(C)n1nnnc1C(c1cccc(C(F)(F)F)c1)N1CCOCC1 (stereo not drawn) was read as KB-3-1 tox inactive, SW480 rereplic 14%, MCF10A rerep 3%, D3 antag -5, D3 ag -3 and KB-V1 cytotox inactive.
`Cc1ccc(-c2csc(=S)n2CC(=O)OCC(=O)NC(C)C(C)C)cc1` (stereo not drawn) gave KB-3-1 tox inactive, SW480 rereplic 4%, MCF10A rerep inconclusive, D3 antag 8, D3 ag -5 and KB-V1 cytotox 16µM*.
Nc1nc(SCc2nc(-c3ccccc3)no2)[nH]c(=O)c1-c1ccccc1 was read as KB-3-1 tox inactive, SW480 rereplic 10%, MCF10A rerep 13%, D3 antag 17, D3 ag 16 and KB-V1 cytotox 18µM*.
For CCc1cccc2sc(N3CCN(C(=O)c4ccc([N+](=O)[O-])o4)CC3)nc12 the results were KB-3-1 tox inconclusive, SW480 rereplic inconclusive, MCF10A rerep 3.7µM*, D3 antag -16, D3 ag -6 and KB-V1 cytotox inconclusive.
For O=C(CC1N=C2c3ccccc3N=C(SCC(=O)Nc3cccc(Cl)c3)N2C1=O)NCc1cccs1 (stereo not drawn) the results were KB-3-1 tox inactive, D3 ag 6 and KB-V1 cytotox inactive.
Screening CCN1c2ccccc2-c2nc(SCC(=O)Nc3c(C)cc(C)cc3C)ncc2S1(=O)=O returned KB-3-1 tox 10µM*, D3 ag 6 and KB-V1 cytotox 4.6µM*.
`Cc1c(Cl)cccc1Nc1nc(N)nc(CSc2ncccn2)n1` gave KB-3-1 tox inactive, SW480 rereplic inconclusive, MCF10A rerep 18%, D3 antag 39, D3 ag 0 and KB-V1 cytotox 18µM*.
`CCc1nc(C)cn1S(=O)(=O)c1ccc([N+](=O)[O-])cc1` gave KB-3-1 tox inactive, SW480 rereplic 2%, MCF10A rerep -32%, D3 antag -21, D3 ag -1 and KB-V1 cytotox inactive.
`O=C1CC(c2nnc(Cc3cccc(Cl)c3)o2)CN1c1ccccc1` (stereo not drawn) gave KB-3-1 tox inactive, D3 ag 0 and KB-V1 cytotox inactive.
`O=C1ON=C(c2ccccc2)/C1=C/c1ccc(O)cc1` gave KB-3-1 tox inactive, SW480 rereplic 21%, MCF10A rerep 21%, D3 antag -15, D3 ag -3 and KB-V1 cytotox inactive.
Screening O=c1c(S(=O)(=O)c2ccc(Cl)cc2)cn(Cc2ccccc2)c2ccc(F)cc12 returned KB-3-1 tox inactive, SW480 rereplic -4%, MCF10A rerep 3%, D3 antag 16, D3 ag -1 and KB-V1 cytotox 4.1µM*.
`COc1ccc(/C=C/C(=O)c2ccccc2)cc1COc1ccccc1F` gave KB-3-1 tox inactive, SW480 rereplic 15µM*, MCF10A rerep inconclusive, D3 antag 5, D3 ag 4 and KB-V1 cytotox inconclusive.
For CCCC[n+]1ccn(C2=C([O-])c3ccccc3C(=O)/C2=N\S(=O)(=O)c2ccccc2)c1 the results were KB-3-1 tox inconclusive, SW480 rereplic inconclusive, MCF10A rerep inconclusive, D3 antag inconclusive, D3 ag -3 and KB-V1 cytotox inactive.
For COC(=O)c1cc(C(=O)c2cccc(Cl)c2Cl)cn1C the results were KB-3-1 tox inactive, SW480 rereplic -1%, MCF10A rerep 2%, D3 antag 43, D3 ag 3 and KB-V1 cytotox inactive.
COCc1nc(-c2ccc(-c3ccccc3)nc2OC)no1 was read as KB-3-1 tox inactive, SW480 rereplic -2%, MCF10A rerep 4%, D3 antag 6, D3 ag 2 and KB-V1 cytotox inconclusive.
